Assay outcomes: PubChem, The Scripps Research Institute Molecular Screening Center
FBW7 activator: activators of human E3 ligase FBW7; AlphaScreen FBW7–phospho-cyclin E peptide binding, activator screen; normalized activity (activation), % at 26.1 µM; hit rate 0.13% among 650,000; AID 1259310; in the data active = normalized activity above about 1.9%;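 also: purified mutant Fbw7 with reduced substrate affinity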
TEAD-YAP inh: TEAD-YAP interaction inhibition. inhibition, % at 9.12 µM. hit rate 1.4% among 640,000. AID 1259422. HEK-TIYL cells, TEAD-Gal4/YAP UAS-luciferase luminescence; in the data active = inhibition above about 32%
GPR151 ag: activators of human GPR151; PathHunter beta-arrestin GPR151 cells, luminescence; activation, % at 11.2 µM; hit rate 1% among 650,000; Q8TDV0; AID 1508602; in the data active = activation above about 4.9%
Target sequence (Q8TDV0 whole entry, looked up): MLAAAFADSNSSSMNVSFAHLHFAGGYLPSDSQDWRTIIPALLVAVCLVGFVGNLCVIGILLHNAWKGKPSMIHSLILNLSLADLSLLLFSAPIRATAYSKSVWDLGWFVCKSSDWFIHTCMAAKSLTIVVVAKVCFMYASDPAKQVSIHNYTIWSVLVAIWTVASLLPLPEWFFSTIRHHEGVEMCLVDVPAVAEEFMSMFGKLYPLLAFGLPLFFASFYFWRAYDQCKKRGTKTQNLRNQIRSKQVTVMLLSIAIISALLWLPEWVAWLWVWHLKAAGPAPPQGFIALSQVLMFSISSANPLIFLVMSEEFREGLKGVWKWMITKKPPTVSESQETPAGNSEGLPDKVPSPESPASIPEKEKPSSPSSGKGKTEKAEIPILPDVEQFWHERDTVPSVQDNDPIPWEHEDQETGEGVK
MITF inh: human MITF inhibition, primary screen; O75030; AlphaScreen MITF homodimerization, bead proximity signal; inhibition, % at 2.6 µM; hit rate 0.91% among 650,000; in the data active = inhibition above about 50%
Each line names hits and unclear results; the compound was inactive in the other large screens; ! = not confirmed by another sample. Rows were chosen to be rich in hits. Some 3.5% of all compounds tested hit in one or more screens of this group.

O=C(CCN1CCc2ccccc21)c1ccc2c(c1)OCCO2	TEAD-YAP inh 45.1
Cc1cc(OCCCNCCO)ccc1C(C)C	TEAD-YAP inh 64.1
O=C1C(C=Nc2ccc3c(c2)CCC3)=C(O)c2ccccc21	TEAD-YAP inh 49
Cc1ccn2c(-c3csc(Nc4ccc(N(C)C)cc4)n3)c(C)nc2c1	TEAD-YAP inh 54.0
c1ccc2c(NC3CC3)nc(N3CCCC3)nc2c1	TEAD-YAP inh 32
O=C1CS/C(=N\N=C/c2ccccc2)N1	none
COc1cccc2c1N[C@@H](c1ccc(C(=O)O)cc1)[C@H]1CC=C[C@@H]21	MITF inh 63.3
CCOc1ccc(NS(=O)(=O)c2ccc(OC)c(OC)c2)cc1	none
O=C(Nc1ccccc1)c1ccc(Cl)c(S(=O)(=O)Nc2ccc(I)cc2)c1	TEAD-YAP inh 35.9
CCOC(=O)c1c(N)sc(C(=O)NC2CCCCC2)c1C	TEAD-YAP inh 70.1
Cc1ccc(Nc2nc(-c3ccncc3)cs2)c(C)c1	none
Cc1ncc(-c2ccnc(Nc3ccc(S(C)(=O)=O)cc3)n2)n1C(C)C	none (no result: FBW7 activator, TEAD-YAP inh, MITF inh)
O=C(O)C1Nc2c(cccc2[N+](=O)[O-])C2C=CCC12 (stereo unspecified)	none
Cc1cccc(NCC(O)Cn2c(C)c(C)c3ccccc32)c1C (stereo unspecified)	MITF inh 51
O=C(/C=C/c1ccco1)NCCCNC(=O)/C=C/c1ccco1	none
COc1cc(CN2CCN(Cc3cc(OC)c(OC)c(OC)c3)CC2)cc(OC)c1OC	none
O=c1[nH]c(C2CC2)nc2cc(-c3cnn(-c4ccc(Cl)cc4)c3)ccc12	TEAD-YAP inh 60
CCN(CC)CCn1c(-c2ccc(Cl)cc2)cn2c3ccccc3nc12	none
CC(=O)NC(c1ccc(Br)cc1)c1ccc2cccnc2c1O (stereo unspecified)	TEAD-YAP inh 83
O=c1c2sccc2nc(SCC2OCCO2)n1-c1ccc(F)cc1	none
c1ccc(Nc2nccn3c(-c4ccoc4)cnc23)cc1	TEAD-YAP inh 66
Cc1ccc(/C=N/NC(=O)c2ccc3c(c2)OCO3)c(O)c1	TEAD-YAP inh 56
C=CCNCCCOc1ccc(C(C)(C)C)cc1C	none
Nc1ccc(Cl)c(NC(=O)c2ccc(Cl)cc2Cl)c1	TEAD-YAP inh 87
Cc1cc2c(NC(=O)[C@@H]3CCC[C@@H](N)C3)cccc2nn1	none
CNC(=O)/C(C#N)=C/c1c(Oc2cc(C)ccc2C(C)C)nc2ccccn2c1=O	TEAD-YAP inh 34.4
COc1ccccc1C(=O)O/N=C(\N)c1ccccn1	TEAD-YAP inh 38
COc1ccc(-c2noc(N(C)CC(=O)N3CCN(c4cccc(Cl)c4)CC3)n2)cc1	none
CC1CCN(Cc2cc(Br)c3cccnc3c2O)CC1	TEAD-YAP inh 47, MITF inh 69
CCc1ccc(C(=O)COC(=O)CCC(=O)Nc2ccc([N+](=O)[O-])cc2)cc1	none
CC(=O)OC1c2ccccc2NC(c2ccccc2)C1(C)C (stereo unspecified)	none
FC(F)(F)c1ccc(NC2=NCCC2)cc1	none
CCOC(=O)c1cccc(NC(=O)/C=C/c2ccccc2[N+](=O)[O-])c1	TEAD-YAP inh 33
CC(=O)NC(c1ccccc1)c1cc(Cl)c2cccnc2c1O (stereo unspecified)	TEAD-YAP inh 76, MITF inh 63
COc1cc(C(=O)NCCOc2cc(C)cc(C)c2)cc(OC)c1OC	TEAD-YAP inh 51.5
O=C(c1ccco1)N1CCN(c2cc(-c3ccccc3)nc3ncnn23)CC1	none
O=C(O)CNc1c2ccccc2nc2ccccc12	none
CCOc1ccc(C2C(C(=O)Nc3cccc(C(F)(F)F)c3)=C(C)NC3=C2C(=O)CCC3)cc1 (stereo unspecified)	none
Cc1ccc(NC(=O)CSc2ccc(C(=O)O)cn2)cc1F	none
O=C(Cc1ccc(-n2cccc2)cc1)NCc1cccs1	TEAD-YAP inh 45.0
CC(=NCCCN1CCOCC1)c1c(C)[nH]n(-c2nc3ccccc3s2)c1=O	TEAD-YAP inh 33!
CCOC(=O)c1c(NC(=O)COC(=O)C(CCSC)NC(C)=O)sc2c1CCCC2 (stereo unspecified)	none
Cn1c(=O)c2c(ncn2CCn2cnc3c2c(=O)n(C)c(=O)n3C)n(C)c1=O	none
CCCc1cc(C(=O)Nc2ccc(C)c(C)c2)no1	none
Cc1nn2c(N)c(-c3ccc(Cl)cc3)cnc2c1-c1ccccc1	none
O=C(NC1=NCCS1)c1cccc(C(=O)NC2=NCCS2)c1	none
N/C(=N\OC(=O)c1cccc(Cl)c1)c1ccccn1	TEAD-YAP inh 49
CC(=O)O[C@H]1C(=O)[C@@]2(C)[C@H]([C@H](OC(=O)c3ccccc3)[C@]3(O)C[C@H](OC(=O)[C@H](O)[C@@H](NC(=O)c4ccccc4)c4ccccc4)C(C)=C1C3(C)C)[C@]1(OC(C)=O)CO[C@@H]1C[C@@H]2O	TEAD-YAP inh 64
O=C(N/C(=C/c1ccccc1O)C(=O)N1CCCCC1)c1ccccc1	TEAD-YAP inh 74
COc1ccc(/C=C2/C(=O)NC(=O)N(Cc3ccco3)C2=O)cc1OC	none
CC(C)C(=O)Nc1nnc(-c2ccc(Cl)cc2)o1	none
Cc1ccc(C(=O)NCc2cccs2)cc1C	none
CCN(CC)c1ccc(C2NC(=O)c3ccccc3N2)cc1 (stereo unspecified)	TEAD-YAP inh 79.2
COc1cccc(CC2=NOC(C(=O)NCc3cnc4ccccc4c3)C2)c1 (stereo unspecified)	TEAD-YAP inh 35
CN(C)S(=O)(=O)N1CCN(c2cc(-n3cccn3)ncn2)CC1	none
CC12CN3CC(C)(CN(C1)C3(C)C1CCCCC1)C2=O (stereo unspecified)	none
COC(=O)c1cccc2c1N[C@@H](c1ccc(C(=O)O)cc1)[C@H]1CC=C[C@@H]21	MITF inh 58.8
O=C1OC(c2ccc(Cl)c(Cl)c2)=N/C1=C\c1ccccc1	none
CC(NCCN1CCNCC1)c1cc(C(C)(C)C)cc2c1CCC2(C)C (stereo unspecified)	TEAD-YAP inh 64
Cc1nc2sccn2c1CN1CCc2ccc(NC(=O)C3CCCO3)cc2C1 (stereo unspecified)	TEAD-YAP inh 37
NNC(=O)CNC(=O)c1ccc([N+](=O)[O-])cc1	none
COc1ccc(CCNc2ncnc3ccccc23)cc1OC	TEAD-YAP inh 63
CCCCNC(=O)c1sc2nc(C)nc(N(C)c3ccc(C(C)C)cc3)c2c1C	none
COC(=O)c1[nH]c2c(c1C)C(=O)CC(c1cc(OC)ccc1OC)C2 (stereo unspecified)	TEAD-YAP inh 46
COc1ccc(C2NC(=O)NC(C)=C2C(=O)Nc2ccc(Br)cc2)cc1 (stereo unspecified)	TEAD-YAP inh 47
COc1cccc(-n2c(=S)sc3c(=O)n(-c4ccccc4)c(SCC(=O)N4CCCC4)nc32)c1	none
CCCCOC(=O)c1cccc(NC(=S)NC(=O)c2ccc(Cl)cc2)c1	none
Cc1ccc2nc3c(nc2c1)-c1ccccc1C3=O	none
COc1ccc(-c2nc(Nc3cc(OC)c(OC)c(OC)c3)c3[nH]cnc3n2)cn1	TEAD-YAP inh 57
COC(=O)c1cnc(Nc2ccc(OC)c(Cl)c2)c2ccccc12	FBW7 activator 2.4
Cc1ccc(-c2nc(-c3ccccn3)no2)cc1	TEAD-YAP inh 95
